An excerpt weighted towards active compounds, which were near 5.9% of everything screened.
NR0B1 inh: inhibitors of human orphan nuclear receptor DAX1 (NR0B1). inhibition, % at 6.75 µM. P51843. 0.99% of 340,000 active. HEK293 Gal4-DAX1 luciferase reporter, luminescence. AID 504766;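 active means inhibition above the mean over all tested compounds plus 3 SD, cut at about 4.2% in these data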;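 further: 0% = DAX1-transfected cells with DMSO and 100% = empty-vector control cells with DMSO; inhibition shows as a rise in luminescence from relieved DAX1 repression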
Target sequence (P51843 207-470 limits assumed): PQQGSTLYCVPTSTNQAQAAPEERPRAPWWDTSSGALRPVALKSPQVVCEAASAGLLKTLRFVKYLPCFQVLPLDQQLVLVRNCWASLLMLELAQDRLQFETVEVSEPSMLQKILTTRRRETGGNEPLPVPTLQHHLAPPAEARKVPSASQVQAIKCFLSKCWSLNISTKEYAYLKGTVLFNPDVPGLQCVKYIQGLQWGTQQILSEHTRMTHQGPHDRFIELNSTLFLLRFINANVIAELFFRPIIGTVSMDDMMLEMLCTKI
AHR activator: activates the human aryl hydrocarbon receptor; AID 2796; activation, % at 5 µM; 2.5% of 320,000 active; P35869; AHR-responsive luciferase reporter cells, luminescence; in the data active means activation above about 47%;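 further: 0% = vehicle wells and 100% = reference agonist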
HSP90 refold inh: blocks HSP90-mediated luciferase refolding in reticulocyte lysate; Rabbit reticulocyte lysate, luciferase refolding luminescence, 3 h; inhibition, % at 5.6 µM; 0.91% of 290,000 active;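 active means inhibition above the screen-wide mean plus 3 SD, computed separately per campaign, cut at about 16% in these data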;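 further: 0% = DMSO wells and 100% = 60 µM geldanamycin wells; inhibitors lower the luminescence because luciferase stays unfolded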
HSF1 activator: increases HSF-1 driven luciferase reporter signal; NIH3T3-HGL HSF-1 luciferase reporter, MG132, 8 h; 100% = twice DMSO control signal; activation, % at 9 µM; 1.7% of 300,000 active; AID 504408;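 active means mean replicate activation of at least 50% with a set share of replicates each reaching 50%; inconclusive means only one of those two conditions met; inactive means mean below 50% and too few replicates reaching it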;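 further: 0% = median of the neutral control wells and 100% = twice that signal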
FXN GAA850 act: activators of GAA850 frataxin (FXN) promoter | HEK293 lucGAA850 FXN promoter luciferase reporter, 24 h; percent of 10 µM SAHA response | activation, % at 6 µM | 0.56% of 360,000 active;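 active means activation above the average of all compounds screened plus 3 SD, cutoff fixed separately per campaign, cut at about 7.5% in these data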;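 further: 0% = DMSO wells and 100% = 10 µM SAHA wells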
HSF1 inh: HSF1 inhibition; 0.77% of 300,000 active; NIH3T3-HGL HSE-luciferase, MG132-induced, luminescence 8 h; stronger effect = lower value; activity change, negative = inhibition, % at 7.5 µM (by protocol); AID 2098;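 active means more than half of replicate wells show activity change below -50%, luminescence cut by over half; inconclusive means some wells, but at most half, below -50%; inactive means no replicate well below -50%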;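 further: luciferase reports HSF-1 transcriptional activity via heat shock element; 0% = median of DMSO wells and -100% = zero luminescence signal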
GAA30 counter: counter-screen for GAA850 frataxin promoter activators: GAA30 promoter activation; 66% of 1,900 active; HEK293 lucGAA30 FXN promoter luciferase, 24 h; DMSO = 0%, 5 µM ipriflavone = 100%; AID 588350; activation, % at 6 µM; shares compounds with FXN GAA850 act;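 active means mean activation above the mean of solvent-only control wells plus 3 SD, cut at about 22% in these data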;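 further: counterscreen of GAA850 promoter hits where activity marks nonselective or luminescence artifacts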
FXN GAA850 conf: confirmation of GAA850 frataxin (FXN) promoter activators; HEK293 lucGAA850 FXN promoter luciferase reporter, 24 h; 100% = activation by SAHA; 86% of 1,900 active; shares compounds with FXN GAA850 act; activation, % at 6 µM;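 active means mean activation above a set limit taken from the primary screen, cut at about 8% in these data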;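 further: 0% = DMSO wells and 100% = 10 µM SAHA wells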
* hit, by the source's call; ? = inconclusive; nt = no result shown.

SMILES | NR0B1 inh | AHR activator | HSP90 refold inh | HSF1 activator | FXN GAA850 act | HSF1 inh | GAA30 counter | FXN GAA850 conf
COc1ccc2c(c1)C(C)=CC(C)(C)N2S(=O)(=O)c1ccc(C)cc1 | 2 | 0 | 0 | -28 | -1 | -14 | nt | nt
N#CCn1c(C2CCCCC2)nc2ccccc2c1=O | 0 | 5 | -1 | 7 | 9.3* | -11 | 26* | 14*
COc1cccc(/C=C2\SC(=S)N(CCC(=O)NC3C=CS(=O)(=O)C3)C2=O)c1 (stereo not given) | 0 | -1 | -4 | -3 | 10* | 11 | 30* | 14*
CCN(CC(O)CON=C1c2ccccc2-c2ccccc21)S(=O)(=O)c1ccc(C)cc1 (stereo not given) | 0 | 7 | -3 | 24 | 7.6* | 13 | 8 | 15*
CC1CCN(c2nc3ccc(C(=O)NCCCN4CCCCC4)cc3s2)CC1 | 0 | -11 | 9 | -51 | 5 | -40 | nt | nt
CCCn1cnc2c(SCc3ccccc3)nc(N)nc21 | 2 | nt | nt | nt | 6 | nt | nt | nt
Cc1c(CCOC(=O)CC23CC4CC(CC(C)(C4)C2)C3)sc[n+]1CC(=O)c1ccccc1 | 0 | -1 | 0 | 31 | 9.7* | 6 | 12 | 14*
CC[C@@]1(C(=O)OC)N[C@H](CN(C)C(=O)Nc2ccc(C(F)(F)F)cc2)[C@@H]2C(=O)N(Cc3ccccc3)C(=O)[C@@H]21 | -1 | 2 | nt | nt | 8.9* | nt | 27* | 11*
O=C(CSc1nnc(CNC(=O)c2c(F)cccc2F)o1)NCc1ccc2c(c1)OCO2 | 1 | nt | nt | nt | -2 | nt | nt | nt
Cc1ccc(Sc2ccc(NC(=O)CCl)cc2)cc1C | 3 | 7 | 4 | -12 | -1 | -4 | nt | nt
COc1ccc(CN2CCC[C@]3(N[C@H](c4ccccc4)[C@@H]4C(=O)N(Cc5ccccc5)C(=O)[C@@H]43)C2=O)cc1 | -1 | nt | nt | nt | -5 | nt | nt | nt
O=C(c1ccccc1)c1ccccn1 | 0 | -3 | 1 | 10 | 1 | -5 | nt | nt
O=C(NCCc1ccccc1)c1cc(-c2ccco2)on1 | 2 | 1 | -2 | 45 | 13* | 21 | 153* | 54*
CCCNC(=O)c1oc2ccc3c(c2c1C)C(=O)CC(C)(C)O3 | 0 | 15 | -4 | 59* | 7.9* | 52 | 107* | 36*
Cc1oc(=O)c(NC(=O)c2ccc(Cl)cc2)cc1C(=O)c1ccccc1 | 1 | 1 | 0 | 83* | 12* | 49 | 7 | 8.9*
CSc1ncnc2c1ncn2CCCNCCCc1ccccc1 | 0 | nt | nt | nt | 1 | nt | nt | nt
CCCNC(=O)Cn1c(=O)oc2cc(S(=O)(=O)N3CCCC3)ccc21 | 1 | 0 | 3 | 4 | 0 | -7 | nt | nt
CC(C)N1CCN(c2ccncc2S(=O)(=O)N2CCCCC2)CC1 | 0 | nt | nt | nt | 0 | nt | nt | nt
O=C(Nc1ccc(N2CCOCC2)c(Cl)c1)c1ccc([N+](=O)[O-])o1 | -1 | nt | 0 | 141* | 11* | 108 | 118* | 56*
Cn1cnc2cc(NC(=O)c3ccc(Cl)cc3)ccc21 | 1 | -5 | 2 | 29 | 9.3* | 23 | 95* | 42*
CC(Sc1nnc(Cc2ccccc2)o1)C(=O)NC1(C#N)CCCCC1 (stereo not given) | 1 | 1 | nt | nt | 0 | nt | nt | nt
CC(=O)NC12CC3CC(C1)CC(C(=O)N1CCN(S(=O)(=O)c4cccc(C(F)(F)F)c4)CC1)(C3)C2 | 1 | 2 | nt | -1 | -1 | -7 | nt | nt
COc1ccccc1/C=C/C(=O)c1ccccc1 | 0 | nt | -3 | 23 | 7.6* | 8 | 87* | 33*
CCOP(=O)(Nc1cccc2oc(=O)c3ccccc3c12)OCC | 0 | nt | nt | nt | 7.8* | nt | 25* | 18*
O=C(CSc1ncn[nH]1)Nc1c(F)cc(F)cc1Br | 0 | -2 | -7 | 2 | 14* | -2 | 4 | 0
SMILES | NR0B1 inh | AHR activator | HSP90 refold inh | HSF1 activator | FXN GAA850 act | HSF1 inh | GAA30 counter | FXN GAA850 conf
COc1ccc(/C=N/NC2=NS(=O)(=O)c3ccccc32)cc1OC(C)=O | -1 | 0 | 0 | -17 | 1 | -9 | nt | nt
CC1Cn2c(COc3ccccc3)nnc2S1 (stereo not given) | 3 | 0 | -3 | -9 | 0 | -3 | nt | nt
CC(Nc1cc(N2CCOCC2)ccc1[N+](=O)[O-])c1ccccc1 (stereo not given) | 0 | 2 | 0 | -1 | 8.8* | -1 | 34* | 15*
COc1cccc(-n2cnc3sc(C)c(C)c3c2=O)c1 | 0 | 0 | 3 | -14 | 9.3* | 7 | 59* | 24*
CCCCCOc1ccc(C(=O)CCC(=O)NC(C)c2ccc(S(N)(=O)=O)cc2)cc1 (stereo not given) | -2 | -2 | nt | nt | -1 | nt | nt | nt
Cc1nc(C(C)NC(=O)CCc2nnc(CCCc3ccccc3)o2)c(C)s1 (stereo not given) | 0 | 15 | -3 | 39 | 5 | 19 | nt | nt
CCOC(=O)C1CCCN(C(=O)c2ccc3sccc3c2)CC1 (stereo not given) | nt | nt | nt | nt | 0 | nt | nt | nt
COc1ccc(NC(=O)c2ccc(NC(=O)c3cccs3)cc2)cc1 | 0 | -1 | 3 | -2 | 1 | -3 | nt | nt
N#C/C(=C\c1cccc(Oc2ccc(C(F)(F)F)cc2[N+](=O)[O-])c1)c1nc2ccccc2[nH]1 | 0 | 10 | 2 | -6 | 8.0* | 1 | 23* | 7.9*
O=C(/C=C/c1ccccc1[N+](=O)[O-])c1ccc(F)cc1 | 0 | 8 | 6 | 38 | 8.5* | 15 | 57* | 25*
C/C(=N\NC(=O)C(=O)Nc1cccc(Cl)c1C)c1ccncc1 | -1 | -1 | 0 | 10 | 1 | -1 | nt | nt
CCCCC(=O)NC(=S)Nc1cccc(Cl)c1N1CCCCC1 | 0 | 0 | -2 | 5 | 10* | 10 | 13 | 9.6*
CCOC(=O)c1c(NC(=O)c2cccs2)sc(C(=O)N(C)C)c1C | 0 | 10 | -1 | -2 | -1 | -2 | nt | nt
CCOc1ccccc1NC(=O)CSc1nc2[nH]ncc2c(=O)[nH]1 | 0 | 4 | nt | 9 | 0 | -1 | nt | nt
O=C(N/N=C/c1ccccn1)c1ccc(Cl)c(Cl)c1 | 1 | 7 | 5 | -17 | 9.1* | -16 | -108 | -30
Cc1nc2ccc(-c3nc4ccccc4[nH]3)cc2[nH]1 | 0 | -10 | 4 | ? | 7.8* | 22 | 129* | 38*
O=C(Nc1nc2ccccc2n1CCN1CCCCC1)c1ccc(Cl)cc1 | nt | 11 | -1 | -21 | nt | 0 | nt | nt
COc1ccccc1CC(=O)Nc1cccc2ccccc12 | -1 | -1 | -1 | 1 | -1 | -3 | nt | nt

Bioassay records deposited in PubChem BioAssay by several laboratories.
